Experimental findings from PubChem BioAssay (NCI) are described below.

Assay [1] can be described thus: NCI Yeast Anticancer Drug Screen. Data for the rad50 strain (AID 155).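 Note: 0% = growth of vehicle-only cultures of the same strain.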 The note with it: S. cerevisiae rad50 strain growth inhibition, stronger effect = higher value. In a few lines:
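Cells are treated with compound, grown, and their growth is then scored against vehicle-only cultures of the same repair-deficient yeast strain.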

Assay [2] in a line: NCI Yeast Anticancer Drug Screen. Data for the mec2-1 strain (AID 157). The note with it: S. cerevisiae mec2-1 strain, stronger effect = higher value. Put shortly: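 Using mec2-1 yeast: add compound, measure growth, express inhibition versus vehicle-treated cultures.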
The nature of assay [3]: NCI Yeast Anticancer Drug Screen. Data for the sgs1 mgt1 strain (AID 161).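 Note: 0% = growth of cultures given vehicle only.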 The note with it: S. cerevisiae sgs1 mgt1 strain, stronger effect = higher value. Put shortly: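 Percent growth inhibition was derived by comparing compound-exposed mutant yeast with vehicle-exposed cultures. The strain carries alterations in DNA damage repair.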
A short description of assay [4]: NCI Yeast Anticancer Drug Screen. Data for the cln2 rad14 strain (AID 165).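 Note: 0% = growth equal to vehicle treated cultures.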 The note with it: S. cerevisiae cln2 rad14 strain, stronger effect = higher value. Put shortly:
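Yeast strain cln2 rad14, bearing defects in cell cycle control and DNA repair, serves as the test system; values reflect growth inhibition compared with vehicle.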

Assay [5] in a line: NCI Yeast Anticancer Drug Screen. Data for the bub3 strain (AID 167). The note with it: S. cerevisiae bub3 mutant strain, stronger effect = higher value. Put shortly: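 Part of a panel of yeast mutants defective in DNA damage repair or cell cycle regulation. Each strain is grown with compound, and inhibition is calculated relative to solvent-treated cultures.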
A short description of assay [6]: NCI Yeast Anticancer Drug Screen. Data for the mlh1 rad18 strain (AID 175). The note with it: S. cerevisiae mlh1 rad18 strain growth inhibition, stronger effect = higher value. Put shortly: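 Steps: expose repair-defective yeast to compound; measure growth; express inhibition against vehicle-treated controls.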
The mark [7] stands for this setting: at 5.0 µM (retest, dose inferred, filed as 0.5).
Where [8] appears, read: at 50.0 µM (retest, dose inferred, filed as 5.0).

The panel holds about 79,000 compounds, 15% with a hit somewhere; the sample as a whole holds those more often. Values without a mark were called inactive. Activity calls are given as the source filed them. Cut-off read from the data, not from the text of the source: active = growth inhibition above about 70%; inactive = the rest.

Take `CN1c2ccccc2C(c2ccccc2)c2ccc(Nc3ccccc3)cc21` (configuration not stated): the growth inhibition in assay [1] (setting [7]) was 94% (active); in assay [1] (setting [8]), 99% (active); in assay [1] (at 50.0 µM), 97.7% (active); in assay [2] (setting [7]), 100% (active); in assay [2] (setting [8]) it was 100% (active); in assay [2] (at 50.0 µM) it was 99.6% (active). Besides, the growth inhibition is 98% (active) in assay [3] (setting [7]); 100% (active) in assay [3] (setting [8]); 99.5% (active) in assay [3] (at 50.0 µM); 95% (active) in assay [4] (setting [7]); 99% (active) in assay [4] (setting [8]); 99.2% (active) in assay [4] (at 50.0 µM). The growth inhibition in assay [5] (setting [7]) was 96% (active); in assay [5] (setting [8]), 99% (active); in assay [5] (at 50.0 µM), 99.3% (active); in assay [6] (setting [7]), 98% (active); in assay [6] (setting [8]) it was 99% (active); in assay [6] (at 50.0 µM) it was 99.4% (active).

Regarding `O=C(C[n+]1cccc2ccccc21)c1ccc(-c2ccc(C(=O)C[n+]3cccc4ccccc43)cc2)cc1`, the growth inhibition is 3% in assay [1] (setting [7]); 32% in assay [1] (setting [8]); 62.2% in assay [1] (at 50.0 µM); 50% in assay [2] (setting [7]); 23% in assay [2] (setting [8]); 50% in assay [2] (at 50.0 µM). The growth inhibition in assay [3] (setting [7]) is 2%; in assay [3] (setting [8]) it was 36%; in assay [3] (at 50.0 µM), 46.5%; in assay [4] (setting [7]), 2%; in assay [4] (setting [8]), 24%; in assay [4] (at 50.0 µM) it was 31.9%. For the same molecule, the growth inhibition in assay [5] (setting [7]) was 1%; in assay [5] (setting [8]), 44%; in assay [5] (at 50.0 µM), 45.6%; in assay [6] (setting [7]), 4%; in assay [6] (setting [8]), 53%; in assay [6] (at 50.0 µM), 86.3% (active).

With `CCCC(C(=O)OCCN1CCCC1(C)C)C1CCCC1` (configuration not stated), the growth inhibition was 17% in assay [1] (setting [7]); 38% in assay [1] (setting [8]); 41% in assay [1] (at 50.0 µM); 10% in assay [2] (setting [7]); 46% in assay [2] (setting [8]); 39% in assay [2] (at 50.0 µM). The growth inhibition in assay [3] (setting [7]) is 24%; in assay [3] (setting [8]), 58%; in assay [3] (at 50.0 µM) it was 48%; in assay [4] (setting [7]) it was 29%; in assay [4] (setting [8]), 58%; in assay [4] (at 50.0 µM), 70.7% (active). For the same molecule, the growth inhibition in assay [5] (setting [7]) was 45%; in assay [5] (setting [8]), 62%; in assay [5] (at 50.0 µM), 36.5%; in assay [6] (setting [7]), 36%; in assay [6] (setting [8]) it was 68%; in assay [6] (at 50.0 µM), 40%.

Regarding `CC1CCC(C(C)C)C(OC(=O)Nc2ccc(S(=O)(=O)N(C)C)cc2)C1` (configuration not stated), the growth inhibition was 25% in assay [1] (setting [7]); 82% (active) in assay [1] (setting [8]); 96% (active) in assay [1] (at 50.0 µM); 18% in assay [2] (setting [7]); 92% (active) in assay [2] (setting [8]); 95.2% (active) in assay [2] (at 50.0 µM). For the same molecule, the growth inhibition in assay [3] (setting [7]) was 46%; in assay [3] (setting [8]) it was 83% (active); in assay [3] (at 50.0 µM), 96% (active); in assay [4] (setting [7]) it was 8%; in assay [4] (setting [8]), 82% (active); in assay [4] (at 50.0 µM) it was 95.5% (active). For the same molecule, the growth inhibition is 29% in assay [5] (setting [7]); 90% (active) in assay [5] (setting [8]); 92.5% (active) in assay [5] (at 50.0 µM); 32% in assay [6] (setting [7]); 88% (active) in assay [6] (setting [8]); 95.8% (active) in assay [6] (at 50.0 µM).

For `O=C(O)c1ccc2c(O)c3ccccc3c(O)c2c1`, the growth inhibition was 3% in assay [1] (setting [7]); 72% (active) in assay [1] (setting [8]); 99.6% (active) in assay [1] (at 50.0 µM); 1% in assay [2] (setting [7]); 41% in assay [2] (setting [8]); 99.5% (active) in assay [2] (at 50.0 µM). Besides, the growth inhibition in assay [3] (setting [7]) is 3%; in assay [3] (setting [8]), 52%; in assay [3] (at 50.0 µM), 99.6% (active); in assay [4] (setting [7]), 4%; in assay [4] (setting [8]), 50%; in assay [4] (at 50.0 µM), 93.5% (active). The growth inhibition was 21% in assay [5] (setting [7]); 57% in assay [5] (setting [8]); 99.5% (active) in assay [5] (at 50.0 µM); 5% in assay [6] (setting [7]); 65% in assay [6] (setting [8]); 99.2% (active) in assay [6] (at 50.0 µM).

With `COC(C(=O)C1=C2Oc3c4c(cc(O)c3C(=O)C2C2=C(CCCC2)C1=O)OC(C)(C)C=C4)C(C)CCC=C(C)C` (configuration not stated), the growth inhibition in assay [1] (setting [7]) was 6%; in assay [1] (setting [8]), 90% (active); in assay [1] (at 50.0 µM), 74.2% (active); in assay [2] (setting [7]) it was -1%; in assay [2] (setting [8]) it was 90% (active); in assay [2] (at 50.0 µM), 79% (active). Moreover, the growth inhibition in assay [3] (setting [7]) was 3%; in assay [3] (setting [8]) it was 90% (active); in assay [3] (at 50.0 µM), 78.5% (active); in assay [4] (setting [7]) it was -5%; in assay [4] (setting [8]), 90% (active); in assay [4] (at 50.0 µM), 80.9% (active). The growth inhibition was 4% in assay [5] (setting [7]); 92% (active) in assay [5] (setting [8]); 78% (active) in assay [5] (at 50.0 µM); 4% in assay [6] (setting [7]); 92% (active) in assay [6] (setting [8]); 80.2% (active) in assay [6] (at 50.0 µM).

With `CC(NC(=O)C(NC(=O)C(NC(=O)C(F)(F)F)C(C)C)C(C)C)C(=O)Oc1c(Cl)c(Cl)c(Cl)c(Cl)c1Cl` (configuration not stated), the growth inhibition in assay [1] (setting [7]) was 5%; in assay [1] (setting [8]), 70% (active); in assay [1] (at 50.0 µM) it was 59%; in assay [2] (setting [7]), 6%; in assay [2] (setting [8]), 62%; in assay [2] (at 50.0 µM), 86.7% (active). For the same molecule, the growth inhibition is 21% in assay [3] (setting [7]); 80% (active) in assay [3] (setting [8]); 82.9% (active) in assay [3] (at 50.0 µM); 10% in assay [4] (setting [7]); 68% in assay [4] (setting [8]); 77.7% (active) in assay [4] (at 50.0 µM). In addition, the growth inhibition in assay [5] (setting [7]) was -20%; in assay [5] (setting [8]), 65%; in assay [5] (at 50.0 µM), 85.6% (active); in assay [6] (setting [7]), 28%; in assay [6] (setting [8]), 83% (active); in assay [6] (at 50.0 µM) it was 78.7% (active).

Turning to `c1ccc(Cn2nnc(-c3ccccc3)c2-c2ccccc2)cc1`, the growth inhibition was -2% in assay [1] (setting [7]); 90% (active) in assay [1] (setting [8]); 90.6% (active) in assay [1] (at 50.0 µM); -12% in assay [2] (setting [7]); 97% (active) in assay [2] (setting [8]); 87.6% (active) in assay [2] (at 50.0 µM). For the same molecule, the growth inhibition is -6% in assay [3] (setting [7]); 96% (active) in assay [3] (setting [8]); 85.6% (active) in assay [3] (at 50.0 µM); 6% in assay [4] (setting [7]); 97% (active) in assay [4] (setting [8]); 87.8% (active) in assay [4] (at 50.0 µM). The growth inhibition is 17% in assay [5] (setting [7]); 96% (active) in assay [5] (setting [8]); 94% (active) in assay [5] (at 50.0 µM); 14% in assay [6] (setting [7]); 94% (active) in assay [6] (setting [8]); 87.5% (active) in assay [6] (at 50.0 µM).

Take `CC(/C=C/c1ccco1)=N\NC(=S)NCC(C)C`: the growth inhibition is 13% in assay [1] (setting [7]); 80% (active) in assay [1] (setting [8]); 63.5% in assay [1] (at 50.0 µM); -20% in assay [2] (setting [7]); 53% in assay [2] (setting [8]); 61.9% in assay [2] (at 50.0 µM). Further, the growth inhibition in assay [3] (setting [7]) was 38%; in assay [3] (setting [8]) it was 86% (active); in assay [3] (at 50.0 µM), 81.2% (active); in assay [4] (setting [7]), 16%; in assay [4] (setting [8]) it was 61%; in assay [4] (at 50.0 µM), 64.4%. For the same molecule, the growth inhibition in assay [5] (setting [7]) is 30%; in assay [5] (setting [8]), 87% (active); in assay [5] (at 50.0 µM), 83.5% (active); in assay [6] (setting [7]), 25%; in assay [6] (setting [8]) it was 88% (active); in assay [6] (at 50.0 µM), 75.5% (active).
